Reference: PMC5540273 (PLoS ONE, 2017)

Legend:
Details in all cases: concentration: 1 μM, replicates: in singlicate; n = 1
SRMS = system: SRMS
SRPK1 = system: SRPK1
SRPK2 = system: SRPK2
SRPK3 = system: SRPK3
STK16 = system: STK16
STK33 = system: STK33
STK35 = system: STK35
STK36 = system: STK36
STK39 = system: STK39
SYK = system: SYK
SgK110 = system: SgK110
TAK1 = system: T1, TAK1
T1 construct: gene MAP3K7

TAOK1 = system: TAOK1
TAOK2 = system: TAOK2
TAOK3 = system: TAOK3
TBK1 = system: TBK1
TEC = system: TEC
TESK1 = system: TESK1
TGFBR1 = system: TGFBR1
TGFBR2 = system: TGFBR2
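Further: KINOMEscan kinase panel screen.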

Row | Compound | %Inh (SRMS) | %Inh (SRPK1) | %Inh (SRPK2) | %Inh (SRPK3) | %Inh (STK16) | %Inh (STK33) | %Inh (STK35) | %Inh (STK36) | %Inh (STK39) | %Inh (SYK) | %Inh (SgK110) | %Inh (TAK1) | %Inh (TAOK1) | %Inh (TAOK2) | %Inh (TAOK3) | %Inh (TBK1) | %Inh (TEC) | %Inh (TESK1) | %Inh (TGFBR1) | %Inh (TGFBR2)
1 | CC(=O)Nc1n[nH]c2ncc(-c3ccccc3)cc12 [SB-548492] | 25% | 25% | 0% | 20% | 26% | 0% | 10% | 12% | 0% | 2% | 3% | 20% | 27% | 24% | 8% | 29% | 1% | 6% | 0% | 0%
2 | Cl.Cn1ccc(-c2cccc(Nc3ccnc4cc(-c5nccs5)ccc34)c2)n1 [GW525701] | 0% | 0% | 51% | 0% | 4% | 0% | 0% | 0% | 6% | 0% | 19% | 0% | 0% | 0% | 0% | 17% | 17% | 34% | 12% | 0%
3 | Nc1n[nH]c2nnc(-c3ccccc3)cc12 [SB-517389] | 0% | 20% | 0% | 1% | 0% | 0% | 0% | 0% | 13% | 5% | 0% | 0% | 0% | 0% | 3% | 6% | 11% | 27% | 0% | 0%
4 | FC(F)(F)c1cc(Nc2nccc(-c3c(-c4ccc(Cl)cc4)nn4ncccc34)n2)ccc1Cl [GW829351] | 27% | 0% | 7% | 4% | 0% | 0% | 0% | 21% | 0% | 2% | 23% | 0% | 0% | 2% | 0% | 2% | 0% | 0% | 21% | 0%
5 | Fc1cccc(COc2ccc(Nc3ncnc4cc[nH]c34)cc2Cl)c1 | 0% | 8% | 7% | 33% | 20% | 15% | 0% | 33% | 9% | 32% | 0% | 8% | 0% | 0% | 0% | 4% | 18% | 0% | 9% | 0%
6 | c1ccc(-c2ccc3c(-c4ccnc(Nc5ccc6c(c5)OCCO6)n4)cnn3n2)cc1 [GW818941] | 0% | 48% | 0% | 21% | 95.8% | 17% | 8% | 25% | 22% | 7% | 0% | 0% | 0% | 0% | 5% | 22% | 0% | 12% | 11% | 22%
7 | CNc1nccc(-c2c(-c3ccc(F)cc3)ncn2C2CCN(C)CC2)n1 [SB-222903] | 15% | 0% | 0% | 0% | 0% | 13% | 0% | 3% | 0% | 27% | 36% | 0% | 0% | 7% | 0% | 1% | 10% | 3% | 24% | 0%
8 | COc1ccc(Nc2nccc(N3CCC(NC(=O)c4cccc(NC(C)=O)c4)C3)n2)cc1 (centres unmarked) [GSK1379732] | 9% | 18% | 61% | 0% | 11% | 2% | 0% | 0% | 15% | 18% | 10% | 0% | 0% | 0% | 0% | 0% | 0% | 26% | 4% | 0%
9 | Fc1cccc(COc2ccc(Nc3ncnc4nn5ccccc5c34)cc2Cl)c1 [GW689066] | 0% | 2% | 30% | 8% | 12% | 0% | 0% | 0% | 0% | 26% | 0% | 0% | 0% | 0% | 0% | 0% | 0% | 14% | 0% | 0%
10 | Clc1cc(Nc2ncnc3cc[nH]c23)ccc1OCc1ccccn1 | 0% | 0% | 0% | 19% | 35% | 9% | 0% | 12% | 8% | 8% | 0% | 9% | 0% | 0% | 0% | 4% | 0% | 7% | 15% | 0%
